Our source for the Inhibition values is ChEMBL document CHEMBL4513141, “CO-ADD screening of NIH (USA) - Clinical Collection” (2021).

Molecules are shown by their SMILES. Measured potencies and affinities stand elsewhere.

As usually defined, the Inhibition is the relative decrease from the control value, in per cent.

The test system of one test is Klebsiella pneumoniae. The following applies: Concentration 20 uM; ASSAY_TEST Inhibition of Bacterial Growth; detection method Absorption (OD600); MEDIA CAMHB; plate type 384well; NBS; CORNING #3640; time 18 hr.
In another test the test system is Candida albicans. To be noted: 20 µM.
The next test concerns Cryptococcus neoformans. The following applies: Concentration 20 uM; ASSAY_TEST Inhibition of Fungal Growth; detection method Resazurin; Absorption (OD600-OD570); plate type 384well; NBS; CORNING #3640.

Turning to `C/C=C1/[C@H]2C=C(C)C[C@]1(N)c1ccc(O)nc1C2`, the figures for the Inhibition with Klebsiella pneumoniae, in the test with Candida albicans and in the test on Cryptococcus neoformans were 13.99%, 2.85% and -7.02%, respectively.
As to `CS(=O)(=O)OCCCCOS(C)(=O)=O` [BUSULFAN], the Inhibition is 14.59% in the test with Klebsiella pneumoniae, 3.72% in the test with Candida albicans and -1.79% with Cryptococcus neoformans.
For `CCC1=C[C@H]2CN(C1)Cc1c([nH]c3ccccc13)[C@@](C(=O)OC)(c1cc3c(cc1OC)N(C)[C@H]1[C@@](O)(C(=O)OC)[C@H](OC(C)=O)[C@]4(CC)C=CCN5CC[C@]31[C@@H]54)C2.O=C(O)C(O)C(O)C(=O)O.O=C(O)C(O)C(O)C(=O)O` the same measures were 8.46%, 4.55% and -7.91%.
For `COC1=CC(=O)C[C@@H](C)[C@]12Oc1c(Cl)c(OC)cc(OC)c1C2=O` [GRISEOFULVIN] the same measures were 11.08%, 3.42% and -0.94%.
The matching figures for `CC1Cc2ccccc2N1NC(=O)c1ccc(Cl)c(S(N)(=O)=O)c1` (stereo unspecified) [INDAPAMIDE]: 9.63%, -0.23% and -0.18%.
With `COc1ccc([C@@H]2Sc3ccccc3N(CCN(C)C)C(=O)[C@@H]2OC(C)=O)cc1.Cl` [DILTIAZEM HYDROCHLORIDE], the results for the Inhibition in the test on Klebsiella pneumoniae, in the test on Candida albicans and with Cryptococcus neoformans were 11.57%, 4.02% and 1.8%, respectively.
The matching figures for `Nc1ncnc2c1ncn2[C@@H]1O[C@H](CO)[C@@H](O)[C@@H]1O` [VIDARABINE]: 13.1%, 4.29% and 1.72%.
Turning to `CN(C)CC/C=C1/c2ccccc2COc2ccc(CC(=O)O)cc21.Cl` [OLOPATADINE HYDROCHLORIDE], the Inhibition with Klebsiella pneumoniae was determined as 3.13%; with Candida albicans, 4.03%; with Cryptococcus neoformans it was 4.6%.
The matching figures for `CC1CNc2c(cccc2S(=O)(=O)N[C@@H](CCCNC(=N)N)C(=O)N2CC[C@@H](C)C[C@@H]2C(=O)O)C1` (stereo partly specified) [ARGATROBAN]: 8.18%, 4.39% and -2.44%.
The matching figures for `CC(C)(C)NC(=O)[C@@H]1C[C@@H]2CCCC[C@@H]2CN1C[C@@H](O)[C@H](Cc1ccccc1)NC(=O)[C@H](CC(N)=O)NC(=O)c1ccc2ccccc2n1.CS(=O)(=O)O` [SAQUINAVIR MESYLATE]: 4.6%, 4.21% and -6.99%.
For `O=C(CCCN1CC=C(n2c(=O)[nH]c3ccccc32)CC1)c1ccc(F)cc1` [DROPERIDOL] the same measures were 9.88%, 4.22% and -8.67%.
Take `Cc1cccc(CN2CCN(C(c3ccccc3)c3ccc(Cl)cc3)CC2)c1.Cl.Cl` (stereo unspecified): the Inhibition in the test with Klebsiella pneumoniae is 10.89%; with Candida albicans it was 1.13%; in the test on Cryptococcus neoformans it was -13%.
The matching figures for `OCCN(CCO)c1nc(N2CCCCC2)c2nc(N(CCO)CCO)nc(N3CCCCC3)c2n1` [DIPYRIDAMOLE]: 2.81%, 2.59% and 5.59%.
On to `COc1ccc(-c2cc(=O)c3c(OC)c(OC)c(OC)c(OC)c3o2)cc1OC` [NOBILETIN], for which the Inhibition with Klebsiella pneumoniae was 4.76%; in the test on Candida albicans, 7.12%; in the test with Cryptococcus neoformans, -2.3%.
For `CNCCCCOc1ccccc1Cc1ccccc1.Cl` the same measures were 18.69%, 1.66% and -8.24%.
The matching figures for `Cl.O.OC[C@H]1O[C@@H](n2cnc3c(N[C@H]4CCC[C@@H]4O)ncnc32)[C@@H](O)C1O` (stereo partly specified): 8.61%, 3.02% and -2.1%.
For `CCCCNc1cc(C(=O)O)cc(S(N)(=O)=O)c1Oc1ccccc1` [BUMETANIDE] the same measures were 11.75%, 3.22% and 1%.
As to `CC(COc1ccccc1)NC(C)C(O)c1ccc(O)cc1.Cl` (stereo unspecified) [ISOXSUPRINE HYDROCHLORIDE], the Inhibition with Klebsiella pneumoniae was 7.34%; with Candida albicans, 3.25%; in the test with Cryptococcus neoformans, -2.3%.
For `O=C(O)CCNC(=O)c1ccc(N=Nc2ccc(O)c(C(=O)O)c2)cc1` the same measures were 9.82%, 4.41% and -5.87%.
For `CN1CCC(=C2c3ccccc3C=Cc3ccccc32)CC1.Cl` [CYPROHEPTADINE HYDROCHLORIDE] the same measures were 17.49%, 3.56% and -5.58%.
For `CN1C(=O)CC[C@H]1c1cccnc1` [COTININE] the same measures were 5.32%, 4.46% and -1.87%.
Take `O=C1C(CC[S+]([O-])c2ccccc2)C(=O)N(c2ccccc2)N1c1ccccc1` (stereo unspecified) [SULFINPYRAZONE]: the values for the Inhibition in the test on Klebsiella pneumoniae, in the test with Candida albicans and with Cryptococcus neoformans were 13.98%, 4.96% and -8.91%, respectively.
The matching figures for `CCC(C)(C)/N=C(\NC#N)Nc1cccnc1`: -0.95%, 3.82% and -26.21%.
For `COC(=O)CCc1ccc(OCC(O)CNC(C)C)cc1.Cl` (stereo unspecified) [ESMOLOL HYDROCHLORIDE] the same measures were 3.48%, 1.99% and -7.33%.
For `CN1CCc2cc(Cl)c(O)cc2[C@@H](c2ccccc2)C1.Cl` the same measures were 8.81%, 1.81% and -7.18%.
Regarding `N[C@@H](Cc1cc(I)c(Oc2cc(I)c(O)c(I)c2)c(I)c1)C(=O)O` [LEVOTHYROXINE], the Inhibition is 0.79% with Klebsiella pneumoniae, 21.1% in the test with Candida albicans and -5.43% in the test with Cryptococcus neoformans.
The matching figures for `CC(=O)C1(O)CCC2C3CC(C)C4=CC(=O)C=CC4(C)C3(F)C(O)CC21C` (stereo unspecified): 4.1%, 2.21% and -3.1%.
